# Screening data from PubChem BioAssay.
# CHX counter = counter-screen for Shiga toxin inhibitors: cycloheximide protein synthesis inhibition. cell reporter, cycloheximide protein synthesis inhibition counterscreen. max response, %. hit rate 12% among 300,000; in the data active = max response mostly above about 13%, no sharp cut-off; inactive = mostly below about 14%; also: read at 38.3 µM for the half of the compounds with a filed dose; 0% is about no effect
# AMA1 RON2 block = AMA1-RON2 (P. falciparum) interaction inhibition; AID 720542; AlphaScreen AMA1-biotinylated RON2 peptide binding; hit rate 0.2% among 360,000; Potency, µM (titrated, usually from 58.2 µM), without a hit: at the top dose activity change, negative = inhibition, actives largely listed as inhibitors;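 also: potency is read from the fitted curve at half-maximal effect; 0% = vehicle wells and -100% = peptide control; nearly all actives have a fitted effect of over 45% in size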
#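 AMA1 (3D7) with his tag at 25 nM final met compounds first, then biotinylated RON2 peptide at 25 nM; detection used donor plus acceptor beads, 10 µg/mL apiece, read by AlphaScreen after 30 min at room temperature.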
# Shiga toxin inh = inhibitors of Shiga toxin in Vero cells | inhibition, % at 38.7 µM | Vero cells, Shiga toxin protein synthesis inhibition reporter | hit rate 9.2% among 290,000; in the data active = inhibition mostly above about 28%, no sharp cut-off; inactive = mostly below about 43%; also: 0% is about no effect
# HCV inh = HCV inhibition; Huh7.5.1 HCVcc-Cre infection, luciferase reporter, 44 h; Potency, µM (highest dose often 41.8 µM), without a hit: at the highest dose activity change, negative = inhibition, hits mostly inhibitors; hit rate 3.4% among 340,000; AID 651820; also: potency is read from the fitted curve at half-maximal effect; % is scaled to controls: 0 for no effect and ±100 for the full control effect
#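 Seed cells (1,000/well) for 4 h; treat with compound and infect with HCVcc-Cre, moi about 0.5. Incubate 44 h, then detect luciferase activity.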
# Pf growth 96h = P. falciparum growth inhibition at 96 hours. P. falciparum luciferase reporter growth, 96 h. Potency, µM (titrated, usually from 28.7 µM), for inactives: at the top dose activity change, negative = inhibition, most hits filed as inhibitors. hit rate 6.9% among 320,000; also: potency is read from the fitted curve at half-maximal effect; % is scaled to controls: 0 for no effect and ±100 for the full control effect
#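 96 h incubation, 37 C, 5% CO2, of luciferase-reporter P. falciparum-infected RBCs (2% hematocrit, 0.05% parasitemia final) with test compounds; endpoint luminescence.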
# Pf growth 48h = P. falciparum growth inhibition at 48 hours (one generation). P. falciparum luciferase growth in erythrocytes, 48 h. Potency, µM (doses to about 28.7 µM), for inactives: top-dose activity change, negative = inhibition, actives largely listed as inhibitors. hit rate 5.9% among 310,000. AID 504832; also: potency is read from the fitted curve at half-maximal effect; % is scaled to controls: 0 for no effect and ±100 for the full control effect
#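 Luciferase-expressing P. falciparum in infected erythrocytes (2% hematocrit, 0.1% parasitemia final) in RPMI 1640/0.5% Albumax were exposed to compound for 48 hours at 37 C, 5% CO2; growth read as luminescence.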
# Active calls of the source: *; i = inactive; ? = inconclusive; / = no result shown; + = active, no number. Shown are actives, neighbours in structure and some others; about 21% of the full set was active somewhere. Unless noted, calls follow the shape of the dose curve; as a rule, active = well fitted curve in the direction sought with a large enough effect; inconclusive = small, poorly fitted or top-dose-only effect, or another doubt; inactive = no such curve, though single readings can be large; an effect the other way counts as inactive or inconclusive.
SMILES,CHX counter,AMA1 RON2 block,Shiga toxin inh,HCV inh,Pf growth 96h,Pf growth 48h
CC(C)=CCN1CCN(Cc2cnc(-c3ccccc3)s2)CC1CCO (centres undefined),-2,-3%,-10,-8%,-15%,?
COc1ccccc1N1CCN(C(c2cccs2)c2nnnn2C2CCCC2)CC1 (centres undefined),-1,-4%,-12,?,137%,13µM*
CCC(C(=O)Nc1cc(C(=O)Nc2cc(C)ccn2)ccc1Cl)c1ccccc1 (centres undefined),19*,1%,52,-13%,8.3µM*,8.3µM*
CNC(=O)c1ccc(-c2ccc(F)cc2)s1,31,46%,49,?,-74%,/
CCOC(=O)CN(C(=O)CNC(=O)c1ccco1)C(C(=O)NC1CCCCC1)c1cccnc1 (centres undefined),2,-5%,16,17%,-15%,21%
O=C(CSc1nnc2c(n1)[nH]c1ccccc12)Nc1ccc(N2CCOCC2)cc1,-1,-9%,4,?,-7%,-23%
CC(C)C(=O)Nc1cccc(NC(=O)c2cccc(F)c2)c1,-3,-2%,-12,-1%,4%,-4%
COCC1CCN(Cc2cn(-c3ccccc3F)nc2-c2cc(C)sc2C)CC1,-2,-14%,-11,11%,-51%,?
CCOC(=O)c1csc(NC(=O)c2ccc(OCC)cc2)n1,38*,2%,95*,2.5µM*,468%,i
CCOC(=O)c1c(/N=C/N(C)C)sc(/C=N/Nc2ccccc2)c1-c1ccccc1Cl,-1,-9%,5,6.3µM*,?,6.6µM*
CCOC(=O)CCCc1c[nH]c2ccccc12,8,0%,38,?,?,-10%
COc1ccc(-c2nc3ccc(N4CCCC4)cc3c(=O)[nH]2)cc1OC,1,8%,-11,10µM*,5%,-3%
CCN(c1ccc(OC)cc1)S(=O)(=O)c1ccc2c(c1)CC(C)N2C(=O)C1CC1 (centres undefined),22*,-3%,5,-6%,?,?
Cc1ccc(CN2CCN(/N=C/c3ccc(O)c(O)c3)CC2)cc1,-4,9%,17,-23%,7%,5%
COc1ccc(CCNC(=O)[C@H](C)NC(=O)N2CCn3c2nc2ccccc23)cc1OC,-3,92%,19,12%,?,-25%
CCCNC(=O)NCCC12CC3CC(CC(C3)C1)C2,45*,-3%,65*,11%,38%,?
O=C(CCCOc1ccccc1)N1CCN(c2ccccc2)CC1,22,-17%,35,15%,?,/
Cn1c(O)c(C(=NCCc2c[nH]c3ccccc23)c2ccccc2)c(=O)n(C)c1=O,-2,-7%,-8,2%,?,9.3µM*
CCOC(=O)C1(CCCc2ccccc2)CCN(C(=O)c2n[nH]c(CC)c2C)CC1,/,3%,/,/,/,/
COCc1ccc(CN2CCC(n3nccc3NC(=O)CCOc3ccccc3)CC2)o1,-1,4%,-9,/,?,0%
O=C(Cn1cc([N+](=O)[O-])cn1)NCCc1c[nH]c2ccccc12,-2,-5%,-4,17%,?,15%
O=C(CN1CCCCC1)N/N=C/c1ccccc1Br,9.1*,-1%,21,19%,?,14%
COc1cc(/C=N/NC(=S)Nc2cccc(S(=O)(=O)N(C)C)c2)ccc1O,30*,41%,49*,-5%,?,22%
COc1cc2c(cc1OC)CN(CC(=O)Nc1ccccc1C(=O)NC1CC1)CC2,/,20%,/,0%,-75%,?
CC(=O)N[C@@H]1C(O)OC(CO)C(O)C1O (some centres undefined),/,/,/,/,-21%,-7%
CC(C)N1CCN(Cc2cnc(N3CCCC3)s2)CC1CCO (centres undefined),-3,-4%,-7,17%,9.3µM*,8%
